Laboratory results: PubChem BioAssay
Calls of active or inactive are those of the source. Unless noted, the rule behind the calls is not given here.

Legend:
[1] = system: Wnt5a (protein binding on small-molecule microarray); assay: Wnt5a binders on small-molecule microarray, primary screen, biophysical, 635/667 nm fluorescence (AID 1142); details: 635 nm fluorescence, higher = more signal;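 note: fluorescence read at 667 nm with signal to noise per printed feature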
[2] = cell viability in Huh7 cells, primary screen, cytotoxicity control for HCV replication inhibitor project, CellTiter-Glo luminescence, basal, 48 h (AID 1143); details: Huh7 HCV replicon, higher = more signal, called active from +8 up or from −8 down;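 note: Huh7 hepatoma cells carrying a hepatitis C replication reporter with no stimulus; test concentration not given here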
[3] = P. aeruginosa biofilm formation inhibitors, primary screen, PAO1 strain, BacTiter-Glo luminescence, LB-PBS (AID 1144); details: 12 h, higher = more signal
[4] = CREB reporter modulators without forskolin, primary screen, cell-based, PC12, CRE-LacZ reporter, unstimulated (AID 1145); details: no forskolin, luminescence, 4.5 h, higher = more signal, called active from +8 up or from −8 down
[5] = CREB reporter modulators under forskolin, primary screen, cell-based, PC12, CRE-LacZ reporter, forskolin-stimulated (AID 1146); details: luminescence, 4.5 h, higher = more signal, called active from +8 up or from −8 down;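 note: PC12 cells with 6xCRE LacZ reporter stimulated by forskolin 10 µM; beta-galactosidase reporter signal reflecting CREB driven transcription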
[6] = target: Streptavidin (Streptomyces avidinii) (UniProt P22629); assay: streptavidin binders on small-molecule microarray, primary screen, artefact control for SMM compound annotation, biophysical, 635/667 nm fluorescence (AID 1147); details: streptavidin binding, higher = more signal;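 note: signal reflects streptavidin binding to arrayed compounds as a control protein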
Streptavidin (Streptomyces avidinii), sequence (P22629 whole entry, looked up): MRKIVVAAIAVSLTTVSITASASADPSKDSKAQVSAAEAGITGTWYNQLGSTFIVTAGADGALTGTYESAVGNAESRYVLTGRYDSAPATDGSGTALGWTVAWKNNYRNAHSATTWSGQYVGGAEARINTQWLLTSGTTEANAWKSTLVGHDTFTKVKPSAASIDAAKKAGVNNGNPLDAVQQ

[7] = small-molecule binders of probe aInhba, primary screen, biochemical, small-molecule microarray, 635/667 nm fluorescence (AID 1148); details: higher = more signal;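 note: score merges 667nm spot fluorescence with signal-to-noise for antibody binding to printed compounds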
Torsin-1A (Homo sapiens) [8] = target: Torsin-1A (Homo sapiens) (UniProt O14656); assay: torsin A binders from cell lysate, primary screen, small-molecule microarray, wild-type, 635/667 nm (AID 1149); details: COS7 hTOR1A-WT lysate, 635 nm fluorescence, higher = more signal
Torsin-1A (Homo sapiens), sequence (O14656 whole entry, looked up): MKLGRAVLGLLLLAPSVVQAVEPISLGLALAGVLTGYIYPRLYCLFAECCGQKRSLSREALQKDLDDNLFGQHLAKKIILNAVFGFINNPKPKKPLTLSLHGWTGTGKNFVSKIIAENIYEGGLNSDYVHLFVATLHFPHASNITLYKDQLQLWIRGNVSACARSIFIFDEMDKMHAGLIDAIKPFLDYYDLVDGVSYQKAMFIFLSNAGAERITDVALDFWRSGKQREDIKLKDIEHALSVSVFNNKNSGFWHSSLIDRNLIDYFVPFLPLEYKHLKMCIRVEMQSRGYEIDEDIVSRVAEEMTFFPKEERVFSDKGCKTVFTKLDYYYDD

Torsin-1A (Homo sapiens) [9] = target: Torsin-1A (Homo sapiens) (UniProt O14656); assay: small-molecule binders of mutant TOR1A in lysate, primary screen, cell lysate, small-molecule microarray, COS7 lysate, 635/667 nm fluorescence (AID 1150); details: COS7 hTOR1A mutant lysate, 635 nm fluorescence, higher = more signal;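 note: score pools 667 nm emission and signal to noise measuring lysate protein binding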
[10] = system: Sonic hedgehog protein (Shh); assay: small-molecule binders of Shh protein, primary screen, biochemical, small-molecule microarray, 635/667 nm fluorescence (AID 1151); details: small-molecule microarray binding, 635 nm fluorescence; higher = more signal;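 note: Shh protein binding to compounds spotted on small-molecule microarray slides; score combines spot fluorescence intensity with signal-to-noise across triplicate slides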
[11] = E. coli DRC41 culture turbidity changes, primary screen, E. coli filamentation inducer project, strain DRC41, OD650, 48 h (AID 1152);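 note: E. coli MC1000 strain DRC41 lacking acrAB efflux pump and sulA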; details: E. coli DRC41 (acrAB sulA), higher = more signal, called active from +8 up or from −8 down
[12] = small-molecule binders of probe aLefty1, primary screen, biochemical, small-molecule microarray, 635/667 nm fluorescence (AID 1153); details: higher = more signal;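 note: score merges spot fluorescence with signal-to-noise ratio from the scanned slide images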
[13] = PSAC antagonists in infected red cells, primary screen, cell-based, P. falciparum Indochina, OD700, 1 h (AID 1154); details: P. falciparum Indochina infected RBC osmotic lysis, higher = more signal, called active from +8 up or from −8 down
[14] = PSAC antagonists in infected red cells, primary screen, cell-based, P. falciparum Indochina, OD700, 2 h (AID 1155);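 note: lysis reports solute entry through the parasite surface anion channel PSAC; channel blockers reduce lysis of infected cells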; details: P. falciparum Indochina infected erythrocytes, osmotic lysis OD700; higher = more signal, called active from +8 up or from −8 down
[15] = osmotic lysis modulators in infected erythrocytes, primary screen, PSAC antagonist project, cell-based, P. falciparum Indochina, OD700, 3 h (AID 1156); details: higher = more signal, called active from +8 up or from −8 down
[16] = PSAC antagonists in infected red cells, primary screen, cell-based, P. falciparum Indochina, OD700, 18 h (AID 1157); details: P. falciparum Indochina infected erythrocytes, osmotic lysis OD700, 18 h; higher = more signal, called active from +8 up or from −8 down
[17] = modulators of S6 phosphorylation in cells, primary screen, cell-based, A549, cytoblot, luminescence, serum-stimulated (AID 1158); details: A549 phospho-S6 cytoblot, 5 h, higher = more signal;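 note: serum-stimulated A549 lung adenocarcinoma cells; signal is phosphorylated S6 detected by cytoblot immunostaining with HRP secondary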
[18] = target: NADPH oxidase 2 (Homo sapiens) (UniProt P04839); assay: NOX2-dependent H2O2 signal modulators, primary screen, NOX inhibitor project, cell-based, HEK293-NOX2, PMA-stimulated, Amplex Red fluorescence (AID 1159); details: 45 min, higher = more signal, called active from +8 up or from −8 down; note: test concentration not given here
NADPH oxidase 2 (Homo sapiens), sequence (P04839 whole entry, looked up): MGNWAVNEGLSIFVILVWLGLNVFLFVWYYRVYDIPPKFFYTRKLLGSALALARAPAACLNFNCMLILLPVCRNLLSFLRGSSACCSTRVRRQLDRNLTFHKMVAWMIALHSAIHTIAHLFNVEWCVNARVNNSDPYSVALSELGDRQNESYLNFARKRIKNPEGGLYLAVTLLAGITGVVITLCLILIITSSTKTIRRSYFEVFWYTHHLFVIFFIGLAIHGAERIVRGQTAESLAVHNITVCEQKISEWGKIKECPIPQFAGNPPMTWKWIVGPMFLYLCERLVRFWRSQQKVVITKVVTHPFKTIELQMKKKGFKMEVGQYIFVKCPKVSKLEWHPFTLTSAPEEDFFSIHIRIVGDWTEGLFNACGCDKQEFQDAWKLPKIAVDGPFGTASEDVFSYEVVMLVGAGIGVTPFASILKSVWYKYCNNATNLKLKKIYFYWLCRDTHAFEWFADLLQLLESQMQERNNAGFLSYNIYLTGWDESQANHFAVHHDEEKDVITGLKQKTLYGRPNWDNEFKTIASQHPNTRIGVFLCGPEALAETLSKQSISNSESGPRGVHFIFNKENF

[19] = target: NADPH oxidase 4 (Homo sapiens) (UniProt Q9NPH5); assay: NOX4-dependent H2O2 signal modulators, primary screen, NOX inhibitor project, cell-based, HEK293-NOX4, tetracycline-induced, Amplex Red fluorescence (AID 1160); details: 45 min, higher = more signal, called active from +8 up or from −8 down
NADPH oxidase 4 (Homo sapiens), sequence (Q9NPH5 whole entry, looked up): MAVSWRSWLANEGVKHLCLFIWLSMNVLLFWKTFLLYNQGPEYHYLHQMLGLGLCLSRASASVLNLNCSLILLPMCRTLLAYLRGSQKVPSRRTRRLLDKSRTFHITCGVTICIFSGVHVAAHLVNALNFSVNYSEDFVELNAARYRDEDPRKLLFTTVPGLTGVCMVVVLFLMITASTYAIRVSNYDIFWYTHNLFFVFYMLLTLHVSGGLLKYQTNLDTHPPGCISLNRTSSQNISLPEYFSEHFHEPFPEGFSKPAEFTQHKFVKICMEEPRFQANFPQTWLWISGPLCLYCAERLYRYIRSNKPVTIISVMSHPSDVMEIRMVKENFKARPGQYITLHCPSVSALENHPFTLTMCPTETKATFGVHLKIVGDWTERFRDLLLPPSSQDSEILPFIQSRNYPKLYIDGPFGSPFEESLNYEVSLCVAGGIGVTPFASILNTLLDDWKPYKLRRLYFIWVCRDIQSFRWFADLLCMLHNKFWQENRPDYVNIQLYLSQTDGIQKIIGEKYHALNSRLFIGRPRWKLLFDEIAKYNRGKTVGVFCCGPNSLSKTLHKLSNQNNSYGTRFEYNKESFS

[20] = target: NADPH oxidase 5 (Homo sapiens) (UniProt Q96PH1); assay: NOX5-dependent H2O2 signal modulators, primary screen, NOX inhibitor project, cell-based, HEK293-NOX5, Amplex Red fluorescence (AID 1161); details: HEK293-NOX5, ionomycin, 45 min, higher = more signal
NADPH oxidase 5 (Homo sapiens), sequence (Q96PH1 whole entry, looked up): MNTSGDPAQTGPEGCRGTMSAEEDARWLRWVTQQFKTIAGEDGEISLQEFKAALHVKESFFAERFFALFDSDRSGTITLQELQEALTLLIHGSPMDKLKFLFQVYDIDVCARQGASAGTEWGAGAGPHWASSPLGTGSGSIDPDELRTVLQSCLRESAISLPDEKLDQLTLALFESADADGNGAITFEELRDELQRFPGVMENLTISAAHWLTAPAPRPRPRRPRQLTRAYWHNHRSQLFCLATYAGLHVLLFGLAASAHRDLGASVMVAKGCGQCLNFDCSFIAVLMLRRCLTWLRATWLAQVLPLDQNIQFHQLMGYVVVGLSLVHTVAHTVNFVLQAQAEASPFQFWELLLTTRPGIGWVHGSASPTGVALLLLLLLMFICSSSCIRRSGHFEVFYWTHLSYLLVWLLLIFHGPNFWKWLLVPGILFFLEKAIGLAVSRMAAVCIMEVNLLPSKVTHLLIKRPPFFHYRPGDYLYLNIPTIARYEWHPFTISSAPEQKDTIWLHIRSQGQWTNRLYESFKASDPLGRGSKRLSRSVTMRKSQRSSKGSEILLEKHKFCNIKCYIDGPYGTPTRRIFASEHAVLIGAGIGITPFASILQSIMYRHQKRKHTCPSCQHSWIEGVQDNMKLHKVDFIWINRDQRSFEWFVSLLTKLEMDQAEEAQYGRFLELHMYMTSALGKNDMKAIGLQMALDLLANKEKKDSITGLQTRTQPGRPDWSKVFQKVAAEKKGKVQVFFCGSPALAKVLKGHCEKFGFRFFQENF

| SMILES | composite z-score [1] | z-score [2] | z-score [3] | z-score [4] | z-score [5] | composite z-score [6] | composite z-score [7] | composite z-score (Torsin-1A (Homo sapiens) [8]) | composite z-score (Torsin-1A (Homo sapiens) [9]) | composite z-score [10] | z-score [11] | composite z-score [12] | z-score [13] | z-score [14] | z-score [15] | z-score [16] | z-score [17] | z-score [18] | z-score [19] | z-score [20] |
| --- | --- | --- | --- | --- | --- | --- | --- | --- | --- | --- | --- | --- | --- | --- | --- | --- | --- | --- | --- | --- |
| C=CCC(OC(C)=O)[C@@H]1[C@@H](N(Cc2cccc3ccccc23)C(=O)Cc2ccc(OC)cc2)c2cc(OCCCO)ccc2N1C(=O)Cc1ccc2ccccc2c1 (stereo not given in full) | -0.0841 | -1.91 (inactive) | 0.255 (inactive) | -0.854 (inactive) | 1.38 (inactive) | 0.175 | -0.181 | -0.254 | -0.41 | 0.0227 | -0.504 (inactive) | 0.285 | 2.18 (inactive) | 0.0026 (inactive) | 1.42 (inactive) | -0.0843 (inactive) | 0.909 | -2.23 (inactive) | -0.887 (inactive) | -1.91 |
| C=C(C)[C@@H]1CC=C(C(O)C2C=CC3C(=O)N(c4ccccc4)C(=O)C3N2Nc2ccc([N+](=O)[O-])cc2)CC1 (stereo not given in full) | 0.331 | -1.14 (inactive) | -1.4 (inactive) | -0.527 (inactive) | -0.605 (inactive) | 1.5 | 0.19 | 0.875 | 0.685 | 1.11 | -1.58 (inactive) | 0.37 | 5.76 (inactive) | 1.9 (inactive) | 1.34 (inactive) | 1.79 (inactive) | -0.456 | -0.962 (inactive) | -2.07 (inactive) | -2.96 |
| CCCCC(O)C1C=CC2C(=O)N(c3ccccc3)C(=O)C2N1Nc1ccc(C#N)cc1 (stereo not given) | -0.0416 | 0.739 (inactive) | -1.25 (inactive) | 0.632 (inactive) | 0.719 (inactive) | 0.718 | 0.545 | 0.242 | 0.179 | -0.492 | -0.964 (inactive) | 0.598 | 16.7 (active) | 2.94 (inactive) | 2.36 (inactive) | 1.39 (inactive) | -0.809 | -0.444 (inactive) | -4.26 (inactive) | -1.98 |
| CO[C@H]1O[C@H](CO)[C@@H](OC(=O)Nc2ccccc2-c2ccccc2)[C@H](OC(=O)Nc2ccccc2)[C@H]1OC(=O)Nc1ccccc1 | 1.32 | -3.8 (inactive) | -0.589 (inactive) | -0.254 (inactive) | -2.07 (inactive) | 0.29 | 0.122 | 0.616 | 1.6 | 1.1 | 0.299 (inactive) | 0.0405 | 2.62 (inactive) | 0.772 (inactive) | 0.375 (inactive) | 0.521 (inactive) | 0.144 | -1.62 (inactive) | -1.72 (inactive) | -1.4 |
